Source: PubChem (several laboratories)
PostGolgi yeast – phenotypic screen on post-Golgi transport, primary screen. post-Golgi transport phenotypic cell assay. inhibition, % at 10 µM. actives 0.9% (n = 98,000);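 also: yeast cells grown in 1536-well plates; yeast grown about 18 h at 30C before absorbance read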
PostGolgi ctrl – growth inhibition of yeast control strain, primary screen, counter-screen for post-Golgi transport modulator project; efflux-deficient yeast background strain, growth absorbance A615, 16 h; inhibition, % at 10 µM; actives 5% (n = 98,000); AID 738, 2007
CYP2C19 activ – human CYP2C19 activators, primary screen, biochemical, luminescence. Cytochrome P450 2C19 (Homo sapiens), P33261. recombinant CYP2C19, luciferin-H EGE luminescence; hits give high values; 0 = fully inhibited enzyme, 1 = untreated enzyme. activation factor at 5 µM. 96,000 tested, under 10 active. AID 1025, 2008;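 active = activation factor of at least 2 at 5 µM in the primary screen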;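 also: 0 = wells with 2.5 mM tranylcypromine and 1 = vehicle-only wells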
Target sequence (P33261 whole entry, looked up): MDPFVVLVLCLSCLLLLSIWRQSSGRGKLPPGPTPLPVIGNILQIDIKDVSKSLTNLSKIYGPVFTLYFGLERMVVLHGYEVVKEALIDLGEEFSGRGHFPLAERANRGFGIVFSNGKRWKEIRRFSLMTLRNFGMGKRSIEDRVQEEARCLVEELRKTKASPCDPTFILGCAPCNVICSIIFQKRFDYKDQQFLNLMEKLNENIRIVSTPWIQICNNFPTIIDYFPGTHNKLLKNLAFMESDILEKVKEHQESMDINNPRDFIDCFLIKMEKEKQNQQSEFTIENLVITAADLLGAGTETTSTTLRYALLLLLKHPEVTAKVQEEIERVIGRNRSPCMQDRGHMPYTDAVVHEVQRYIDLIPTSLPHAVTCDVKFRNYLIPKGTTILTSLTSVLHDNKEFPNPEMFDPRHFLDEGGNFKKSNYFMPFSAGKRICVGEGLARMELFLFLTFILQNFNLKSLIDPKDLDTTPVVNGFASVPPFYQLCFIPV
CYP2C19 inhib – blockers of cytochrome P450 2C19 activity – biochemical, luminescence, ADME assay, primary screen. P33261. CYP2C19 Supersomes, luciferin-H EGE luminescence, 30 min. inhibition, % at 5 µM. actives 21% (n = 96,000). AID 778, 2007;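 active = CYP2C19 inhibition above a set limit at 5 µM in the primary screen, cut at about 50% in these data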;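 also: plate controls were negative control wells for no effect and 2.5 mM tranylcypromine positive control for full effect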
CYP2C9 activ – human CYP2C9 activators, primary screen, biochemical, luminescence; activation factor at 5 µM; actives 1.4% (n = 96,000); AID 1024, 2008; recombinant CYP2C9, luciferin-H conversion; hits give high values; factor 1 = untreated enzyme, 0 = blocked;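 active = activation factor of 2 or more for CYP2C9 at a 5 µM dose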;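 also: 0 = sulfaphenazole-blocked wells and 1 = vehicle-only wells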
CYP2C9 inhib – blockers of cytochrome P450 2C9 activity – biochemical, luminescence, ADME assay, primary screen | inhibition, % at 5 µM | actives 20% (n = 96,000) | CYP2C9 Supersomes, luciferin-H conversion | AID 777, 2007 | P11712;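 active = blocking of liver enzyme CYP2C9 beyond about 50% at 5 µM, limit read from the data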
Starred values were filed as active, the others as inactive; . = no result given. Sampled rows, rich in hits. Any-hit rate of the full collection: about 32%. Rule as the data show it, unless noted: active = inhibition above about 30%; inactive = the rest.

SMILES	PostGolgi yeast	PostGolgi ctrl	CYP2C19 activ	CYP2C19 inhib	CYP2C9 activ	CYP2C9 inhib
Cc1c(O)ccc(C(=O)COc2ccccc2F)c1O	-5	1	0.3	69*	1	-2
NC(=O)C1CCN(C(=O)c2cnn(-c3ccccc3)c2NC(=O)c2ccco2)CC1	1	5	0.9	7	1	-3
COC(=O)c1cc(Br)ccc1OC(=O)c1cccnc1	5	0	0.9	12	0.8	23
COC(=O)c1c(C)oc2c1cc(NS(=O)(=O)c1cccs1)c1ccccc12	0	38*	0.1	92*	0.1	95*
O=S(=O)(C/C(=C/CO)S(=O)(=O)c1ccccc1)c1ccccc1	0	1	0.6	36	0.8	20
CC(C)N(Cc1nc(-c2ccccc2)no1)C(=O)CN(C)S(=O)(=O)c1ccccc1	-10	34*	0.2	79*	0.3	69*
Cc1ccccc1S(=O)(=O)c1c(C)cc(-c2ccccc2)[nH]c1=O	-3	-7	1	-2	0.8	18
Cc1ccc(CN(C)CCc2ccccn2)cc1	-4	0	0.6	44	0.8	15
Cc1oc(-c2ccc(Cl)cc2)[n+]([O-])c1C	3	9	1	3	0.8	15
O=C(CSc1nnnn1-c1ccccc1)CSc1nnnn1-c1ccccc1	8	20	0	98*	0.3	72*
CCOC(=O)c1nnc(-c2ccccc2)o1	0	7	1.1	-5	1.1	-6
O=C(C1CCCN(c2nnc(-n3cccc3)s2)C1)N1CCN(c2ccccc2)CC1 (configuration not stated)	-1	41*	0.3	68*	0.5	49
Cn1c(=O)oc2cc(S(=O)(=O)NCCN3CCN(c4ccccc4)CC3)ccc21	2	7	0.9	8	1.2	-18
CCN(CC)S(=O)(=O)c1ccc2c(c1)nc(SC(C)C(N)=O)n2-c1ccc(OC)cc1 (configuration not stated)	-16	26	0.4	62*	0.1	91*
CN(C)c1ccc(NC(=O)CCCc2ccccc2)cc1	1	-9	0	100*	0.5	49
O=C(c1ccccc1)N(c1ccccc1)C1C=CS(=O)(=O)C1 (configuration not stated)	5	0	0.7	25	0.8	17
N#CCCN(C(=O)Nc1ccccc1)c1ccccc1	7	4	0.4	60*	0.9	7
O=c1oc2ccccc2n1CSc1nc2ccccc2s1	-10	18	0	100*	0.2	84*
Cn1c(N)c(C(=O)COC(=O)c2ccc(Br)o2)c(=O)n(C)c1=O	0	27	1	3	0.9	12
Cc1nnc(SCc2nnc(-c3ccc(Cl)cc3)o2)n1-c1ccccc1	.	.	0.4	60*	0.5	46
Cc1cccc(N2CCN(C(=O)C(NS(=O)(=O)c3cccs3)c3ccccc3)CC2)c1C (configuration not stated)	-4	40*	0.8	22	1	2
COC(=O)c1ccccc1NC(=O)CSc1n[nH]c(CC(C)C)n1	-7	12	0.1	86*	1.5	-50
CS(=O)(=O)N(CC(=O)N1CCN(c2ccc(F)cc2)CC1)c1ccc(F)c(Cl)c1	3	0	0.3	71*	1.9	-87
COc1cc(C(=O)NCCCCCC(=O)O)cc(OC)c1OC	2	-1	0.9	8	0.6	35
CC(C)C(OC(=O)c1ccco1)C(=O)NCc1ccco1 (configuration not stated)	-2	11	1	-3	1.1	-13
SMILES	PostGolgi yeast	PostGolgi ctrl	CYP2C19 activ	CYP2C19 inhib	CYP2C9 activ	CYP2C9 inhib
C=CCn1c(CSc2nc3ccccc3s2)nnc1SCC(=O)NCc1ccccc1	-3	15	0.6	38	0.5	50*
C=CCOC(=O)CSCC(NC(=O)OC(C)(C)C)C(=O)OCC (configuration not stated)	8	5	0.4	58*	0.5	45
O=C(c1cccs1)c1coc2ccc(O)c(CN3CCOCC3)c12	3	3	0.3	65*	0.3	73*
CCOC(=O)c1c(NC(=O)c2cccnc2)sc(C)c1C	13	12	0.9	12	0.8	20
O=C(CN(CC1CCCO1)C(=O)CNS(=O)(=O)c1ccc(Cl)cc1)NCCc1ccccc1 (configuration not stated)	8	-3	0.8	25	0.8	17
O=C(Cn1ncc2c(=O)oc3ccccc3c21)N1CCN(C(=O)c2ccco2)CC1	3	19	1	-1	0.8	22
CC1Cc2ccccc2N1C(=O)CSC1=NCCS1 (configuration not stated)	0	2	0.9	14	1.2	-19
C=CCN1C(=O)CSc2ccc(C(=O)NCc3ccco3)cc21	-1	-1	0.9	8	1	4
COc1ccc2c(c1)[nH]c1c(=O)n(CCN(C)C)cnc12	-3	-3	1	4	0.7	28
CCOC(=O)CSc1nc2c(sc(=S)n2-c2ccccc2OC)c(=O)n1Cc1ccco1	2	19	0.1	85*	0.5	55*
CC(C)NC(=O)C1CCCN(c2nnc(-n3cccc3)s2)C1 (configuration not stated)	11	-1	0.5	53*	0.8	22
O=C(CCN1CCN(c2ccccc2)CC1)Nc1nccs1	0	2	0.5	46	0.7	31
CCc1ccc(-c2nc(CSCC(=O)N3CCN(c4ncccn4)CC3)c(C)o2)cc1	-5	29	0.7	29	0.3	75*
Cc1cccc(NC(=O)CSc2nc(-c3ccccc3)c(C#N)c(=O)[nH]2)c1C	-4	1	0.6	41	0.1	93*
COCCOC(=O)c1c(C)nc(SCC(=O)Nc2ccc(C)cc2)c(C#N)c1-c1ccco1	-1	3	0.4	64*	0.1	92*
CC1Cc2ccccc2N1C(=O)CN1CCc2ccccc2C1 (configuration not stated)	12	5	0.1	92*	0.6	36
CCCc1nc2ccc(NC(=O)NCCC(=O)OCC)cc2c(=O)n1Cc1cccc(Cl)c1	-2	2	0.9	11	0.9	12
COc1cc(C)c(Br)cc1S(=O)(=O)N1CCCC1	-8	9	0	96*	2.8*	-178
